The source made the active and inactive calls.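 Rule for the calls: active = compound whose NMR saturation transfer difference test with menin is positive, showing direct binding to the protein; inactive = the rest.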

Sequence of Menin (Homo sapiens) (O00255 whole entry, looked up, the tested form may be a part): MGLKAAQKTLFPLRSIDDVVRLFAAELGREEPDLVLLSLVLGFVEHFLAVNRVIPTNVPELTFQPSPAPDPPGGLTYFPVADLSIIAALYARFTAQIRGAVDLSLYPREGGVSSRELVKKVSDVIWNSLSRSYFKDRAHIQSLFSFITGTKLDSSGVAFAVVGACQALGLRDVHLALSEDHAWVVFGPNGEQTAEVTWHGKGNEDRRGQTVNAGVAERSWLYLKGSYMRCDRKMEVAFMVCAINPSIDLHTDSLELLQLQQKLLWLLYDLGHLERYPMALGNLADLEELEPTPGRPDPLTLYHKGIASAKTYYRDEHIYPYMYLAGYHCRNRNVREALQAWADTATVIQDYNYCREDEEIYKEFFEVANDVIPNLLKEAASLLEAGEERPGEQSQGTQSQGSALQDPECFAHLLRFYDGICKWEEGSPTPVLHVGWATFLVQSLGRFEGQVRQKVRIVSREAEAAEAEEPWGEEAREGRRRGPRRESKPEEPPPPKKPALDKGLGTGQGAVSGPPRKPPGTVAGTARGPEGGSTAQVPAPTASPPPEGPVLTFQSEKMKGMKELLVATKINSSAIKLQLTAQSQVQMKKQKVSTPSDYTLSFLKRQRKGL

In the experiment the target is Menin (Homo sapiens) (UniProt O00255). The experiment can be described thus: Confirmation of Inhibitors Targeting the Menin-MLL Interaction in MLL Related Leukemias: NMR spectroscopy to verify direct binding of compounds to menin. To be noted: purified menin, NMR STD binding, 100 uM. The text has this:
qHTS Assay for Inhibitors Targeting the Menin-MLL Interaction in MLL Related Leukemias NIH Chemical Genomics Center [NCGC] NIH Molecular Libraries Probe Centers Network [MLPCN] MLPCN Grant: MH084875-01A1 Assay Submitter (PI): Jolanta Grembecka, Tomasz Cierpicki, University of Virginia Translocations of the MLL (Mixed Lineage Leukemia) gene are frequently found in human leukemias affecting both children and adults. Fusion of MLL to one of more than 60 genes results in generation of oncogenic proteins upregulating Hox genes, which are vital to blood cell development. Patients harboring fusion of the MLL gene suffer from aggressive leukemias and respond poorly to available therapies. All of the oncogenic fusion proteins have a preserved N-terminal fragment of MLL that has been identified to interact with menin. It has been recently discovered that association with menin is critical to the leukemogenic activity of the MLL fusion oncoproteins. Selective targeting of the menin-MLL interaction could provide an attractive therapeutic approach to develop novel drugs for MLL-related leukemias. Small molecules blocking the menin-MLL interaction should reverse the oncogenic potential of MLL fusion proteins. We have developed and optimized a fluorescence polarization-based assay for the identification of Menin-MLL inhibitors. The assay was run employing two different MLL-derived peptides. The present assay uses a 12 amino acid peptide labeled with fluorescein at its N-terminus. This peptide consists of the menin high affinity binding motif from MLL and is potently bound by menin. Another peptide with a mutated sequence, labeled with Texas Red, was used in parallel as a less stringent screen for inhibitors. The present assay was developed to confirm hits from this primary screen, examining saturation transfer differences in NMR spectra upon incubation of the menin protein with compound.
The Menin protein, the MLL-wild type (w.t.) derived peptide (N-terminal 12 amino acids), the MLL-derived peptide labeled with Texas Red and the MLL-w.t. peptide labeled with Fluorescein were kindly supplied by laboratory of Dr. Jolanta Grembecka, University of Virginia. All protein and peptide solutions were stored in single use aliquots at -80C. The Buffer components for all assays were purchased from Sigma-Aldrich (St. Louis, MO) and Invitrogen (Carlsbad, CA). Assay Reagents: 1. Menin protein 2. MLL w.t. 3. NMR buffer: 50mM phosphate, 50mM NaCl, 1mM DTT, pH = 7.5 NMR protocol: 1. Prepare 450 uL of menin (2.5 uM) in complex with 100uM compound in NMR buffer and run STD (Saturation Transfer Difference) on NMR Bruker 600 MHz 2. Prepare 450 uL of menin (2.5 uM) in complex with 100 uM compound and 25uM of MLL w.t. in NMR buffer and run STD (Saturation Transfer Difference) on NMR Bruker 600 MHz
Turning to `O=C(Nc1ccc(F)c(Cl)c1)c1cc(-c2ccco2)on1`, the outcome was “inactive; negative”.
The value for `O=C(CS)Nc1ccc2ccccc2c1` was “inactive; negative”.
For the compound `Cc1nc(N2CCN(C)CC2)c2c3c(sc2n1)CCCC3`, the outcome was “inactive; negative”.
The value for `CC(=O)NC1C(=O)N(CCN2CCOCC2)c2ccc(C)cc21` (stereo not given) was “inactive; negative”; that for `O=C(C[N+]12CC[N+](CC(=O)c3ccc(F)cc3)(CC1)CC2)c1ccc(F)cc1` was “active; positive”; that for `CN(CCOc1ccc(Cl)cc1)CC(O)c1ccccc1` (stereo not given) was “inactive; negative”.
`CCOC(=O)c1cnc2ccc(OCC)cc2c1N1CCN(C)CC1`: the outcome is “active; positive”.
The result for `COc1cc(-c2ccc(-[n+]3nc(-c4ccccc4)nn3-c3ccc([N+](=O)[O-])cc3)c(OC)c2)ccc1-[n+]1nc(-c2ccccc2)nn1-c1ccc([N+](=O)[O-])cc1` reads “inactive; negative”; that for `COC(=O)Cc1c(C)nc2nc(-c3ccc(OC)cc3)[nH]n2c1=O`, “inactive; negative”.
The result for `Cc1cc2[nH]c3c(c[n+](C)c4ccccc34)c2cc1C` reads “inactive; negative”; that for `O=C(Nc1cc(Br)ccc1O)c1cc(-c2ccc3c(c2)OCO3)on1`, “inactive; negative”.
On to `C[C@H](NC(=O)c1cc2c(cn1)[nH]c1ccccc12)C(=O)O`, for which the outcome was “inactive; negative”.
As for `CCNc1ccccc1CP(=O)(c1ccccc1)c1ccccc1O` (stereo not given), the outcome is “inactive; negative”.
As for `CCC[n+]1c2ccccc2cc2ccccc21`, the outcome was “inactive; negative”.
For `CCc1ccc2c(c1)C(NC(C)=O)C(=O)N2CCN1CCOCC1` (stereo not given), the outcome was “inactive; negative”.
In the case of `N#Cc1ccc(OCC(O)CN2CCN(C(c3ccccc3)c3ccccc3)CC2)cc1` (stereo not given), the outcome was “active; positive”.
In the case of `O=C(O)c1ccccc1NS(=O)(=O)c1cccc(-n2sc3ccccc3c2=O)c1`, the outcome was “inactive; negative”.
The result for `COc1ccccc1NS(=O)(=O)c1cc(NC(=O)Nc2cccc(C)c2)ccc1N1CCCCC1` reads “inactive; negative”; that for `CC(C)Sc1nc(N2CCOCC2)c2c3c(sc2n1)COC(C)(C)C3`, “inactive; negative”.
As for `O=C(Nc1nnc(-c2ccccc2SCc2ccccc2)s1)Nc1ccccc1F`, the outcome is “inactive; negative”.
For `CN(C)c1ccc(C2CC(=O)C=C(Nc3ccccc3N)C2)cc1` (stereo not given), the outcome is “inactive; negative”.
For `CCc1cc2c(N3CCN(c4nnc(CC)s4)CC3)ncnc2s1`, the outcome was “inactive; negative”.
The result for `CCOc1cc(CNCCc2ccc(S(N)(=O)=O)cc2)ccc1OCc1ccccc1` reads “active; positive”.
As to `CNC[C@H](CC1CCCCC1)NC[C@H](Cc1ccccc1)NCCC12CC3CC(CC(C3)C1)C2`, the outcome was “inactive; negative”.
The result for `CCNC(=S)N1CCN(c2nc(CC)nc3sc4c(c23)CCCC4)CC1` reads “inactive; negative”.
Regarding `CCOc1ccc2c(c1)C(NC(C)=O)C(=O)N2CCN1CCOCC1` (stereo not given), the outcome was “inactive; negative”.
Take `CCCC[n+]1c2ccccc2cc2ccccc21`: the outcome is “inactive; negative”.
Regarding `O=C(COC(=O)c1ccc(NS(=O)(=O)c2cccs2)cc1)Nc1nc2c(F)c(F)c(F)cc2s1`, the outcome was “inactive; negative”.
The result for `N=C1c2ccccc2CN1c1ccc(N2CCOCC2)c(S(=O)(=O)Nc2ccc(Cl)cc2)c1` reads “inactive; negative”; that for `CCc1cc2c(N3CCN(C(=O)c4ccco4)CC3)ncnc2s1`, “inactive; negative”.
As for `COc1ccc(S(=O)(=O)Nc2cc(SCC(=O)O)c(O)c3ccccc23)cc1`, the outcome was “inactive; negative”.
The result for `CCc1oc2ccccc2c1C(=O)c1cc(Br)c(O)c(Br)c1` reads “inactive; negative”; that for `O=C(CSc1nc(O)cc(=O)n1-c1ccccc1)c1ccc(Br)cc1`, “inactive; negative”.
Regarding `CCOC(=O)c1cnc2ccc(OC)cc2c1Nc1ccc(N2CCN(C)CC2)cc1`, the outcome is “inactive; negative”.
Regarding `O=C1C(SCCO)=C(SCCO)C(=O)c2ccccc21`, the outcome was “inactive; negative”.
The value for `CCN(CC)Cc1cc2[nH]c3c4ccc(Cl)cc4ncc3c2cc1OC` was “inactive; negative”; that for `CCC(c1nnnn1Cc1ccc(F)cc1)N1CCN(C2CCCCC2)CC1` (stereo not given) was “active; positive”; that for `COc1ccc2[nH]c3c(C)c4ccncc4c(C)c3c2c1` was “inactive; negative”.
The value for `O=C(CCC1CCCCC1)NCCN1C2=NC[C@H](Cc3ccc(O)cc3)N2C[C@H]1Cc1ccc(O)cc1` was “active; positive”; that for `COC(=O)[C@H](C)NC(=O)c1cc2c(cn1)[nH]c1ccccc12` was “inactive; negative”.

The values above are taken from PubChem BioAssay AID2781 (National Center for Advancing Translational Sciences (NCATS), 2010).
